Screening results from PubChem BioAssay.
ELG1 repair inh: inhibitors of ELG1-dependent DNA repair in HEK293T cells; actives 2.3% (n = 330,000); AID 504467; HEK293T ELG1-luciferase reporter, luminescence, 16 h; DNA damage induced by 5-fluorouridine; Potency, µM (titrated, usually from 46.1 µM), for inactives: top-dose activity change, negative = inhibition, hits mostly inhibitors; further: potency means the concentration at half of the fitted maximal effect; nearly all actives have a fitted effect of over 55% in size
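HEK293T cells expressing luciferase-tagged ELG1 (2,000/well) received 5-Fluorouridine plus compound or DMSO for 16 hr at 37 °C. Luciferase was read by ONE-Glo luminescence after 30 min at room temperature.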
IL-1B inflam inh: inflammasome signaling inhibition, IL-1 beta readout | THP-1 LPS/ATP IL-1B secretion, AlphaLISA, 16 h; active compounds read low | activity change, % at 57.5 µM | actives 4.7% (n = 360,000) | AID 743279; in the data active means activity change below about -50%; inconclusive means mostly about -30% to -49%
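Secreted IL-1B measured by AlphaLISA bead assay after 16 h compound exposure of THP-1 cells; compounds (final up to 57.5 uM) added 1 h before LPS (250 ng/mL) and ATP (1.25 mM) stimulation; lower signal means less secretion.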
TDP1 block: inhibitors of human tyrosyl-DNA phosphodiesterase TDP1; Q9NUW8; recombinant TDP1, AlphaScreen DNA substrate cleavage; Potency, µM (doses to about 130 µM), inactives show at the top dose activity change, negative = inhibition, usual class: inhibitors; actives 0.28% (n = 350,000); further: potency means the concentration at half of the fitted maximal effect; nearly all actives have a fitted effect of over 40% in size
Target sequence (Q9NUW8 whole entry, looked up): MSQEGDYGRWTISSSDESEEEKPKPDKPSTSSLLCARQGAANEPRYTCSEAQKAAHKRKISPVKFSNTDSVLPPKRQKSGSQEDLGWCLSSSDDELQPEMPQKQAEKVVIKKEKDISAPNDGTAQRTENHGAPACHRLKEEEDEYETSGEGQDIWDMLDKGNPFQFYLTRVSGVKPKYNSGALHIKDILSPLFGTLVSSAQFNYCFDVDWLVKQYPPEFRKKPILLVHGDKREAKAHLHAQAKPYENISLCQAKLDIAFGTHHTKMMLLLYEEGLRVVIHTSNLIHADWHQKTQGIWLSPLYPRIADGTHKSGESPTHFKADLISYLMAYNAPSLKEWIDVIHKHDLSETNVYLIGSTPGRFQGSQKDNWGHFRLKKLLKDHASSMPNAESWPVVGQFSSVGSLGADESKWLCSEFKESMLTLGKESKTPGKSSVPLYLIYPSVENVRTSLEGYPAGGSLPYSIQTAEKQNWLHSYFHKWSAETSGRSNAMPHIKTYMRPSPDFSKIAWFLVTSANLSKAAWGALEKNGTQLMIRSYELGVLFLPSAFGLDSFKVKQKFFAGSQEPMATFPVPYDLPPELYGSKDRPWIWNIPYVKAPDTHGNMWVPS
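Recombinant human Tdp1 (E. coli-expressed, 1 nM final) preincubated with compounds 15 min at room temperature, then 5'-biotin/3'-phosphotyrosine-FITC DNA substrate (15 nM final) added for 5 min. AlphaScreen beads (10 ug/ml final) added 10 min; cleavage lowers signal.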
DT40 TDP1 no CPT: qHTS for Inhibitors of human tyrosyl-DNA phosphodiesterase 1 (TDP1): qHTS in cells in absence of CPT; DT40 Tdp1-/- hTDP1 cells, no CPT, ATP luminescence, 48 h; Potency, µM (highest dose often 46.2 µM), for inactives: at the highest dose activity change, negative = growth inhibition, hits mostly inhibitors; actives 15% (n = 420,000); AID 686978, 2013; further: potency means the concentration at half of the fitted maximal effect; nearly all actives have a fitted effect of over 55% in size
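Cells were dispensed at 400 per well, compounds added by pin tool, plates incubated ≥48 hr at 37 °C, then CellTiter-Glo added for 30 min at room temperature before luminescence reading. Line: DT40 Tdp1-/- complemented with hTDP1; camptothecin omitted.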
Giardia kill: Giardia lamblia killing; Giardia lamblia trophozoite viability; activity change, % at 7.66 µM, hits read low; actives 0.15% (n = 340,000); AID 540267; in the data active means activity change below about -80%; inconclusive means between about -30% and that limit;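 further: parasites exposed to compound for two days anaerobically before the ATP read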
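Viability, read as ATP luminescence: trophozoites at 100 cells/well, compound added, 48 hrs anaerobic at 37 deg C, then 15-30 min room-temperature development before reading.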
TDP1 cell CPT: DT40-hTDP1 cell growth loss with CPT; chicken DT40 Tdp1-/-;hTDP1 cells + 20 nM CPT, ATP luminescence, 48 h; Potency, µM (top dose mostly 46.2 µM), without a hit: top-dose activity change, negative = growth inhibition, actives largely listed as inhibitors; actives 12% (n = 420,000); further: potency means the concentration at half of the fitted maximal effect; nearly all actives have a fitted effect of over 55% in size
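Chicken DT40 Tdp1-/- cells complemented with human TDP1, 400 cells/well, exposed to compounds plus 20 nM camptothecin for at least 48 h at 37 C; viability read as ATP content by CellTiter-Glo luminescence.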
Numbers without * were called inactive; ? = inconclusive; / = not tested or not shown; [ ] = dose if it differs, or a comment. The list is not random: actives were taken first. Their share in the collection is about 19%. Unless noted, the call rests on the fitted dose curve; in most records, active means well fitted curve in the direction sought with a large enough effect; inconclusive means small, poorly fitted or top-dose-only effect, or another doubt; inactive means no such curve, though single readings can be large; an effect the other way counts as inactive or inconclusive. On the % scale 0 is the no-effect control and ±100 the full control effect.

SMILES	ELG1 repair inh	IL-1B inflam inh	TDP1 block	DT40 TDP1 no CPT	Giardia kill	TDP1 cell CPT
O=C(CCCN1C(=O)C(c2ccccc2)Oc2cccnc21)NCc1ccccc1Cl (stereo not given)	-10.2%	-12.9	1.8%	?	31.2	?
COc1ccc(/C=C2\Cc3ccccc3C2=O)cc1OC	?	-0.6	5.7%	?	-15.3	-19.0%
Cc1ccc(-n2nc(C)c3c(C)c(CCC(=O)NCC4CCCO4)c(=O)n(C)c32)cc1 (stereo not given)	?	4.4	0.4%	23.1µM*	32.0	?
COc1ccc(CNC(=O)C(C)N2C(=O)NC(c3ccccc3)(c3ccccc3)C2=O)cc1 (stereo not given)	-10.6%	?	1.1%[56.1 µM]	2.3%	-0.2	-11.9%
Cc1c(Br)c([N+](=O)[O-])nn1CCCC(=O)Nc1sc2c(c1C#N)CCC2	-24.8%	-10.9	2.3%	16.4µM*	-12.8	14.6µM*
CC(=O)N1CCN(c2ccc(Oc3ncnc4sccc34)cc2)CC1	20.6µM*	-28.4	6.1%	-22.6%	4.0	-25.0%
CC(C)(C)OC(=O)CC1(C#N)c2ccccc2C(Br)=CN1C(=O)c1ccccc1 (stereo not given)	-0.9%	-5.8	1.0%	16.4µM*	-12.1	?
Cc1cc(NC(=O)/C=C/c2cccc(F)c2)n(-c2nc3ccccc3[nH]2)n1	?	-0.4	10.8%	11.6µM*	-6.2	23.1µM*
Cc1ccc(OCCCNC2CCCC2)cc1	-0.2%	-10.9	0.0%	-20.7%	30.8	-16.2%
CCc1ccc(-c2nc3cc(NC(=O)c4cc5ccccc5cc4OC)ccc3o2)cc1	/	/	1.3%[12.3 µM]	13µM*	/	?
CCCCn1c(CCNC(=O)CCC)nc2ccccc21	13.2%	-4.7	2.1%	?	?	-24.5%
CCOc1ccccc1/C=C/C(=O)N1CCN(C(=O)c2ccco2)CC1	-9.3%	-8.2	1.4%	?	-20.4	?
Cc1cc(C)c(O)c(CN(C)Cc2cc(Cl)cc(Cl)c2O)c1	/	-90.3*	/	16.4µM*	-10.3	?
COc1ccc(-c2nc3cc(C(C)C)ccc3o2)cc1NC(=O)c1ccc(C)c(Cl)c1	/	/	2.1%	18.4µM*	/	20.6µM*
Cc1cc(=O)n2c3c(c4c(cc13)c(CN(C)C)cc(=O)n4C)OC2	/	-13.1	/	6.51µM*	-2.0	8.2µM*
CN1CC[C@]23c4ccccc4N[C@H]1[C@]21CCN(C)[C@H]3Nc2ccccc21	1.1%	-21.1	/	7.1%	-4.9	-0.1%
CCc1ccc(/C(C)=N/NC(=O)c2ccccn2)cc1	?	0.0	5.9%	4.3%	10.7	-3.4%
Cc1cccc(N2CCN(C3(c4ccccc4)C(=O)c4ccccc4C3=O)CC2)c1C	/	/	5.3%	-16.3%	/	-21.4%
CSc1ccc(NC(=O)C2(C)CCN2C(=O)Cc2ccc(C(C)(C)C)cc2)cc1 (stereo not given)	/	-6.5	/	?	/	23.1µM*
C[N+](C)(C)CCCCCC(=O)/C=N/O	13.9%	15.9	-2.7%	2.9%	7.7	8.1%
COc1ccc(S(=O)(=O)N2CCOCC2)cc1NC(=O)c1ccc(S(=O)(=O)N2CCCCC2)cc1	/	-15.5	/	?	11.8	11.6µM*
Cc1csc(N2CCCC2c2nc3cc(Cl)c(N4CCCCC4)cc3n2CCCO)n1 (stereo not given)	/	-15.7	/	16.4µM*	-7.2	?
Cc1ccc(C(C)C)c(OCCN)c1	-5.4%	-10.8	-2.1%	?	1.0	-29.1%
COc1ccc(/C=C/C(=O)Nc2cc(C)nn2-c2nc3ccccc3n2Cc2cccc([N+](=O)[O-])c2)cc1	?	7.7	-2.7%	-5.8%	14.9	-24.5%
COc1cc([N+](=O)[O-])ccc1NC(=O)CSc1nncn1-c1cccnc1	?	10.2	2.6%	0.517µM*	11.9	?
SMILES	ELG1 repair inh	IL-1B inflam inh	TDP1 block	DT40 TDP1 no CPT	Giardia kill	TDP1 cell CPT
N#Cc1c(C#N)c(SSc2c(C#N)c(C#N)c(N)n2-c2ccccc2)n(-c2ccccc2)c1N	/	-2.4	/	4.61µM*	9.7	4.61µM*
Cc1ccc(NC(=O)CN2CCCN(Cc3ccccc3Cl)S2(=O)=O)c(C)c1	/	/	2.8%	?	/	?
Nc1ccc(CCCC(=O)NCc2cccnc2)cc1	/	-1.3	/	-3.8%	/	2.6%
O=C(N/N=C/c1c[nH]c2ccc(Br)cc12)c1ccncc1	1.6%	-17.3	89.1µM*	?	-2.1	?
Cc1ccc(C(=O)c2ccccc2C(=O)O)cc1C	-1.2%	17.6	0.0%	0.1%	-3.1	9.0%
CC(C)(C)OC(=O)N(CCc1ccccc1)Cc1ccccc1OCc1cccc(NC(=O)/C=C/c2ccccc2)c1	/	-20.4	/	7.31µM*	-13.4	9.2µM*
COc1ccc(NC(=O)c2sc3nc(C)nc(N4CCOCC4)c3c2C)c(OC)c1	7.8%	9.9	5.3%	-21.8%	12.6	-2.8%
CCCCN(CCCC)S(=O)(=O)c1ccc(NC(=O)c2ccc([N+](=O)[O-])cc2Cl)cc1	?	0.0	2.3%	20.6µM*	-0.9	?
COc1ccc(N2CCN(C(CNC(=O)c3ccc(OC)c(OC)c3)c3cccnc3)CC2)cc1 (stereo not given)	/	/	-2.6%	?	/	-16.6%
O=C(N/N=C/c1coc2ccc(Cl)cc2c1=O)c1ccc(O)cc1	?	-3.8	5.4%[56.1 µM]	-19.1%	-27.9	?
CC(=O)Nc1cccc(C(=O)/C=C/c2cccs2)c1	6.5%	-104.8*	3.5%	20.6µM*	-8.4	?
OCCCn1c(C2CCCN2c2nc(-c3ccc(F)cc3)cs2)nc2cc(Cl)c(N3CCCCC3)cc21 (stereo not given)	/	15.3	/	20.6µM*	-7.1	?
Cc1nn(CC(=O)N/N=C/c2cccs2)c(C)c1[N+](=O)[O-]	3.0%	-23.9	/	-27.9%	-15.9	2.8%
COCc1nc2ccccc2n1Cc1c(F)cccc1Cl	1.4%	3.3	2.4%	13µM*	10.7	18.4µM*
CCCCC1=CC2=CC(=O)C(C)(OC(=O)CC)C(=O)C2=CN1CCCCO (stereo not given)	12.9%	8.5	5.3%[12.3 µM]	-4.2%	?	16.1%
C[C@]12c3[nH]c4cc(-c5ccco5)ccc4c3CCN1C(=O)[C@@H](CC(=O)NCc1cccc(C(F)(F)F)c1)C[C@@H]2C(=O)N1CCCCC1	-7.4%	-60.1*	3.9%[56.1 µM]	25.9µM*	-15.6	?
O=C(Cc1ccc(Cl)cc1)Nc1cccnc1Cl	/	-27.5	/	-3.9%	/	5.7%
O=C(Cn1c(=O)n(Cc2ccccc2)c(=O)c2sc3ccccc3c21)Nc1ccc(F)cc1	/	/	3.6%	14.6µM*	/	14.6µM*
O=C(CSc1ncnc2sc(-c3ccccc3)cc12)NC1CCS(=O)(=O)C1 (stereo not given)	-28.6%	-65.9*	1.3%	14.6µM*	1.9	-52.1%
Cc1csc(N(C(=O)c2ccc(S(=O)(=O)N(C)C)cc2)c2ccccc2)n1	5.1%	2.1	0.9%	-25.6%	11.9	-21.7%
